In PubChem BioAssay (NCATS):
Results filed as inconclusive are left out. A number with no mark means an inactive call. Active and inactive are the calls of the source. The call rests on the fitted dose curve; in most records, active means well fitted cell-killing curve with a large enough effect; inconclusive means small, poorly fitted or top-dose-only effect, or effect the other way; inactive means no such curve, though single readings can be large or run the other way.

assay: Quantitative High-Throughput drug screen in 47 multiple myeloma cell lines against the NCATS MIPE library collection: SKMM1_PLB cell viability assay (AID 1919863); conditions: SKMM1 myeloma viability, CellTiter-Glo ATP, 48 h; viability: hits give low values; further: nearly all actives have a fitted effect of over 35% in size
Method in brief: (§1)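 Plated at 500 cells per well, myeloma lines received MIPE 4.0 compounds by pin tool. Following 48 h culture at 37 °C, CellTiter-Glo luminescence gave viability relative to DMSO and media-only controls.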
Potency means the concentration at half of the fitted maximal effect.

SMILES	Potency	viability
CC(C)Cn1cnc2c(N)nc3ccccc3c21	14.8 µM (active)	–
COc1cc(NS(=O)(=O)c2ccc(N)cc2)nc(OC)n1	–	133%
CO[C@@]12[C@H](COC(N)=O)C3=C(C(=O)C(C)=C(N)C3=O)N1C[C@@H]1N[C@@H]12	20.9 µM (active)	–
CCN1CCCC1CNC(=O)c1cc(S(N)(=O)=O)ccc1OC (centres undefined)	–	123%
Nc1nc(=S)c2[nH]cnc2[nH]1	5.9 µM (active)	–
C[C@@H]1CN(c2c(F)c(N)c3c(=O)c(C(=O)O)cn(C4CC4)c3c2F)C[C@H](C)N1	–	160%
COc1ccc(C(=O)CC(=O)c2ccc(C(C)(C)C)cc2)cc1	5.9 µM (active)	–
CN(C)c1ccc(C(=C2C=CC(=[N+](C)C)C=C2)c2ccc(N(C)C)cc2)cc1	0.0662 µM (active)	–
NC(=O)c1cccc(N)c1	–	132%
CCN(CC)CCn1c(=O)c(Cc2ccc(OC)cc2)nc2ccccc21	–	134%
COc1ccc2cc3[n+](cc2c1OC)CCc1cc2c(cc1-3)OCO2	14.8 µM (active)	–
COC(=O)Nc1nc2ccc(C(=O)c3ccccc3)cc2[nH]1	0.332 µM (active)	–
CN(CCOc1ccc(CC2SC(=O)NC2=O)cc1)c1ccccn1 (centres undefined)	–	112%
CC(C)(C)C(=O)OCOP(=O)(COCCn1cnc2c(N)ncnc21)OCOC(=O)C(C)(C)C	20.9 µM (active)	–
Nc1[nH]c(=O)ncc1F	–	117%
CC(C)(C)NC(=O)[C@H]1CC[C@H]2[C@@H]3CC[C@H]4NC(=O)C=C[C@]4(C)[C@H]3CC[C@]12C	–	142%
C1CCC(C(CC2CCCCN2)C2CCCCC2)CC1 (centres undefined)	18.7 µM (active)	–
COc1nc(N)nc2c1ncn2[C@@H]1O[C@H](CO)[C@@H](O)[C@@H]1O	–	124%
S=P(N1CC1)(N1CC1)N1CC1	–	142%
CCCCc1oc2ccc(NS(C)(=O)=O)cc2c1C(=O)c1ccc(OCCCN(CCCC)CCCC)cc1	18.7 µM (active)	–
CNS(=O)(=O)CCc1ccc2[nH]cc(C3CCN(C)CC3)c2c1	4.18 µM (active)	–

assay: Quantitative High-Throughput drug screen in 47 multiple myeloma cell lines against the NCATS MIPE library collection: U266_ATCC cell viability assay (AID 1919864); conditions: U266 myeloma viability, CellTiter-Glo ATP luminescence, 48 h; series mostly up to 45.8 µM; further: nearly all actives have a fitted effect of over 35% in size
Method in brief: as §1

SMILES	Potency
CCOC(=O)[C@H](CCc1ccccc1)N[C@H]1CCc2ccccc2N(CC(=O)O)C1=O	18.7 µM (active)
CC(C)Cn1cnc2c(N)nc3ccccc3c21	20.9 µM (active)
COc1cc(NS(=O)(=O)c2ccc(N)cc2)nc(OC)n1	inactive
CO[C@@]12[C@H](COC(N)=O)C3=C(C(=O)C(C)=C(N)C3=O)N1C[C@@H]1N[C@@H]12	20.9 µM (active)
O=NN(CCCl)C(=O)NC1CCCCC1	inactive
Nc1nc(=S)c2[nH]cnc2[nH]1	8.33 µM (active)
COc1ccc(C(=O)CC(=O)c2ccc(C(C)(C)C)cc2)cc1	5.26 µM (active)
CN(C)c1ccc(C(=C2C=CC(=[N+](C)C)C=C2)c2ccc(N(C)C)cc2)cc1	1.05 µM (active)
NC(=O)c1cccc(N)c1	inactive
CCN(CC)CCn1c(=O)c(Cc2ccc(OC)cc2)nc2ccccc21	inactive
COc1ccc2cc3[n+](cc2c1OC)CCc1cc2c(cc1-3)OCO2	9.35 µM (active)
COC(=O)Nc1nc2ccc(C(=O)c3ccccc3)cc2[nH]1	14.8 µM (active)
CN(CCOc1ccc(CC2SC(=O)NC2=O)cc1)c1ccccn1 (centres undefined)	16.6 µM (active)
CC(C)(C)C(=O)OCOP(=O)(COCCn1cnc2c(N)ncnc21)OCOC(=O)C(C)(C)C	0.332 µM (active)
Nc1[nH]c(=O)ncc1F	2.64 µM (active)
CC(C)(C)NC(=O)[C@H]1CC[C@H]2[C@@H]3CC[C@H]4NC(=O)C=C[C@]4(C)[C@H]3CC[C@]12C	0.743 µM (active)
C1CCC(C(CC2CCCCN2)C2CCCCC2)CC1 (centres undefined)	11.8 µM (active)
CC[C@H](NC(C)C)[C@H](O)c1ccc(O)c2[nH]c(=O)ccc12	inactive
Cc1nnc(NS(=O)(=O)c2ccc(N)cc2)s1	14.8 µM (active)
COc1nc(N)nc2c1ncn2[C@@H]1O[C@H](CO)[C@@H](O)[C@@H]1O	16.6 µM (active)
Cc1ccnc2c1NC(=O)c1cccnc1N2C1CC1	16.6 µM (active)
CCCCOc1ccc(CC(=O)NO)cc1	8.33 µM (active)
CCCCc1oc2ccc(NS(C)(=O)=O)cc2c1C(=O)c1ccc(OCCCN(CCCC)CCCC)cc1	14.8 µM (active)

assay: Quantitative High-Throughput drug screen in 47 multiple myeloma cell lines against the NCATS MIPE library collection: XG6_PLB cell viability assay (AID 1919865); conditions: XG6 myeloma viability, CellTiter-Glo ATP luminescence, 48 h; series mostly up to 45.8 µM; further: nearly all actives have a fitted effect of over 40% in size
Method in brief: as §1

SMILES	Potency
CCOC(=O)[C@H](CCc1ccccc1)N[C@H]1CCc2ccccc2N(CC(=O)O)C1=O	14.8 µM (active)
COc1cc(NS(=O)(=O)c2ccc(N)cc2)nc(OC)n1	inactive
CCN1CCCC1CNC(=O)c1cc(S(N)(=O)=O)ccc1OC (centres undefined)	inactive
Nc1ccc(S(=O)(=O)Nc2ccccn2)cc1	inactive
O=NN(CCCl)C(=O)NC1CCCCC1	inactive
Nc1nc(=S)c2[nH]cnc2[nH]1	1.05 µM (active)
C[C@@H]1CN(c2c(F)c(N)c3c(=O)c(C(=O)O)cn(C4CC4)c3c2F)C[C@H](C)N1	inactive
CCc1cc(C(N)=S)ccn1	inactive
COc1ccc(C(=O)CC(=O)c2ccc(C(C)(C)C)cc2)cc1	0.743 µM (active)
CN(C)c1ccc(C(=C2C=CC(=[N+](C)C)C=C2)c2ccc(N(C)C)cc2)cc1	0.0833 µM (active)
CCC(=O)O[C@]1(C(=O)SCF)[C@H](C)C[C@H]2[C@@H]3C[C@H](F)C4=CC(=O)C=C[C@]4(C)[C@@]3(F)[C@@H](O)C[C@@]21C	4.18 µM (active)
O=P(O)(O)C(O)(Cc1cccnc1)P(=O)(O)O	inactive
COc1ccc2cc3[n+](cc2c1OC)CCc1cc2c(cc1-3)OCO2	16.6 µM (active)
COC(=O)Nc1nc2ccc(C(=O)c3ccccc3)cc2[nH]1	0.418 µM (active)
CN(CCOc1ccc(CC2SC(=O)NC2=O)cc1)c1ccccn1 (centres undefined)	inactive
CN(Cc1cc(Br)cc(Br)c1N)C1CCCCC1	inactive
CC(C)(C)C(=O)OCOP(=O)(COCCn1cnc2c(N)ncnc21)OCOC(=O)C(C)(C)C	0.469 µM (active)
Nc1[nH]c(=O)ncc1F	26.4 µM (active)
CC(C)(C)NC(=O)[C@H]1CC[C@H]2[C@@H]3CC[C@H]4NC(=O)C=C[C@]4(C)[C@H]3CC[C@]12C	0.132 µM (active)
NNC(=O)c1ccncc1	inactive
CC(C)OC(=O)C(C(=O)OC(C)C)=C1SC=CS1	inactive
C1CCC(C(CC2CCCCN2)C2CCCCC2)CC1 (centres undefined)	20.9 µM (active)
CC[C@H](NC(C)C)[C@H](O)c1ccc(O)c2[nH]c(=O)ccc12	inactive
Cc1nnc(NS(=O)(=O)c2ccc(N)cc2)s1	1.87 µM (active)
COc1nc(N)nc2c1ncn2[C@@H]1O[C@H](CO)[C@@H](O)[C@@H]1O	inactive
S=P(N1CC1)(N1CC1)N1CC1	23.5 µM (active)
Cc1ccnc2c1NC(=O)c1cccnc1N2C1CC1	23.5 µM (active)
CCCCc1oc2ccc(NS(C)(=O)=O)cc2c1C(=O)c1ccc(OCCCN(CCCC)CCCC)cc1	8.33 µM (active)
CC(=O)CC(c1ccccc1)c1c(O)c2ccccc2oc1=O (centres undefined)	inactive
CNS(=O)(=O)CCc1ccc2[nH]cc(C3CCN(C)CC3)c2c1	0.372 µM (active)
